The values below come from PMC6919601, “Identification of Plasmodium dipeptidyl aminopeptidase allosteric inhibitors by high throughput screening” (PLoS ONE, 2019).

About 230 (0.21%) of roughly 110,000 compounds showed an effect of 50% or more. The sample holds strong results, similar compounds and a random draw of the others, so the mix is not that of the screen.
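Also: 30 min substrate incubation versus DMSO and 10 µM JCP410 controls.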

Sequence of DPAP1 (Q8IIJ9 whole entry, looked up): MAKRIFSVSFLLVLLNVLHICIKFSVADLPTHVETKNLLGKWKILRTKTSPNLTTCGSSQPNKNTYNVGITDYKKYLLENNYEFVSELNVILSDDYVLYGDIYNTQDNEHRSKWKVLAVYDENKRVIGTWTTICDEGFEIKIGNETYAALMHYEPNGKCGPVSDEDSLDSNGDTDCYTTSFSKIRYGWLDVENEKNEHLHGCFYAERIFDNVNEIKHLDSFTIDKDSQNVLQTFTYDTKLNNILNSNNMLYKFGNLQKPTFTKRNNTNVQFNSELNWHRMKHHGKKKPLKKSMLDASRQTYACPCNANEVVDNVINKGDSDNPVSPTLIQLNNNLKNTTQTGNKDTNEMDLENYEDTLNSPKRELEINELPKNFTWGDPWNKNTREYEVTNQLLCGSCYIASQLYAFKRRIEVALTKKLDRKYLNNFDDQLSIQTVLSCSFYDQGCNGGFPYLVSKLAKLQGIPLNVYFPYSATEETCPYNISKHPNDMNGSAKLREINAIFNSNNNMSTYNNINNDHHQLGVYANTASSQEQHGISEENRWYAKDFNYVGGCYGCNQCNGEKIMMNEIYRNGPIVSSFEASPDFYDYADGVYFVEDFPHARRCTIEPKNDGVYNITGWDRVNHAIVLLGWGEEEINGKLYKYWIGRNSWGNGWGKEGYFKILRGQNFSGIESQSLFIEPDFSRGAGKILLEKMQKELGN

This assay concerns the target DPAP1 (Plasmodium falciparum, UniProt Q8IIJ9). The assay is described as follows: primary screen, percent inhibition; read by cleavage of a fluorogenic dipeptide substrate; higher = more effect of the substance. Also noted: species or system P. falciparum D10 trophozoite lysates; single well.
For the compound `CCCCSc1nc(-c2cccs2)cc(C(F)(F)F)c1C#N`, the “% Inhibition @ 10 uM” value is given as 60.7%.

Consider `COc1cc(-c2nnc3sc(/C=C/c4ccco4)nn23)cc(OC)c1OC`, for which the “% Inhibition @ 10 uM” value stood at 6.01%.

In the case of `Cc1ccc(/C=C(\C#N)C(N)=S)o1`, the “% Inhibition @ 10 uM” value is 79.5%.

On to `COc1ccc(-n2c(=S)[nH]c3sc4c(c3c2=O)CCC4)cc1`, for which the “% Inhibition @ 10 uM” value was determined as 84.1%.

As to `Cc1ccc2c(c1)c1c3n2CCN(Cc2ccccc2)C3CCC1` (stereo not shown), the “% Inhibition @ 10 uM” value was 1.26%.

For `Sc1nnc2[nH]c3ccccc3c2n1`, the “% Inhibition @ 10 uM” value amounted to 56.9%.

As to `CCc1[nH]c2ccccc2c1C(C)c1cccnc1` (stereo not shown), the “% Inhibition @ 10 uM” value is -4.49%.

Regarding `c1ccc2c(c1)OCC(c1nnc3sc(-c4ccncc4)nn13)O2` (stereo not shown), the “% Inhibition @ 10 uM” value is on record as 2.68%.

Turning to `CCOc1ccc(C(=O)CCNC(CC(=O)O)C(=O)O)cc1` (stereo not shown), the “% Inhibition @ 10 uM” value is reported as 42.3%.

Consider `CCOC(=O)c1noc2c1COc1ccccc1-2`, for which the “% Inhibition @ 10 uM” value came to -1.51%.

In the case of `O=C(O)C1Nc2c(cccc2C(F)(F)F)C2C=CCC12` (stereo not shown), the “% Inhibition @ 10 uM” value is 0.345%.

For `Cc1nn(-c2ccccc2)c2sc(C(N)=O)cc12`, the “% Inhibition @ 10 uM” value was 6.83%.

On to `Cc1ccsc1C1C(C#N)=C(N)SC(N)=C1C#N`, for which the “% Inhibition @ 10 uM” value is recorded as 27.5%.

Turning to `Cc1ccc2nc(C)n3c4ccccc4c(NC(=O)c4ccccc4)c3c2c1`, the “% Inhibition @ 10 uM” value is -6.87%.

Consider `Cc1nsc2ccc3sccc3c12`, for which the “% Inhibition @ 10 uM” value is 1.72%.

Regarding `Cc1ccc(NC(=O)CN2C(=O)S/C(=C\c3ccccc3C)C2=O)cc1`, the “% Inhibition @ 10 uM” value came to -5.4%.

As to `CCOc1ccc(C2CC(=O)N3CN(CCO)CSC3=C2C#N)cc1` (stereo not shown), the “% Inhibition @ 10 uM” value is reported as 61.2%.

As to `CCC(=O)/N=c1/n(C)c2ccccc2n1CCOc1ccccc1`, the “% Inhibition @ 10 uM” value is reported as 0.512%.

As to `COc1ccc(S(=O)(=O)N2CCSC2c2ccccc2)cc1` (stereo not shown), the “% Inhibition @ 10 uM” value is given as 3.19%.

Regarding `Cc1ccc(C)n1-c1nnc(N2CCC(C(=O)NCCc3ccc(Cl)cc3)CC2)s1`, the “% Inhibition @ 10 uM” value is -4.04%.

As for `O=C1NC(=O)/C(=C/c2ccc(-c3ccc(O)c(C(=O)O)c3)o2)S1`, the “% Inhibition @ 10 uM” value was found to be 64.8%.

Regarding `COc1ccc(CN(Cc2ccccc2)S(=O)(=O)c2ccc(-n3cnnn3)c(C)c2)cc1`, the “% Inhibition @ 10 uM” value is given as 2.08%.

Turning to `Cc1ccc(O)c(/C=N/c2c(C)nn(C)c2C)c1`, the “% Inhibition @ 10 uM” value worked out at 7.26%.

With `COc1cc(C2CC(=O)N3CN(C)CSC3=C2C#N)cc(OC)c1OC` (stereo not shown), the “% Inhibition @ 10 uM” value is recorded as 3.77%.

For the compound `COc1ccc(OC)c(-n2cc(-c3ccccc3)nc2SC)c1`, the “% Inhibition @ 10 uM” value is reported as 4.49%.

As to `CCn1c2ccccc2n2cc(-c3ccc4c(c3)OCO4)nc12`, the “% Inhibition @ 10 uM” value was 0.486%.

Regarding `C(=C\c1ccccc1)/CN1CCN(C2CCN(Cc3ccccc3)CC2)CC1`, the “% Inhibition @ 10 uM” value is 1.88%.

In the case of `NC(=O)c1c(NC(=O)COc2ccc(Cl)cc2)sc2c1CCCCC2`, the “% Inhibition @ 10 uM” value is listed as 65.1%.

Regarding `Cc1cc(C)c2c(-n3cccc3)nn(CC(=O)N3CCCCCC3)c2n1`, the “% Inhibition @ 10 uM” value is -3.52%.

`CCOc1ccc(/C=C2/C=C(c3ccc(C)cc3)OC2=O)cc1OC`: the “% Inhibition @ 10 uM” value was 1.84%.

Consider `CCOC(=O)C1=C(CN2CCN(C(=O)OCC)CC2)NC(=O)NC1c1cccs1` (stereo not shown), for which the “% Inhibition @ 10 uM” value was -3.36%.

Regarding `Cc1cc(C)nc(SC(=O)c2ccc(Cl)cc2Cl)n1`, the “% Inhibition @ 10 uM” value was -5.13%.

Turning to `Brc1ccc(-c2cn3nc(C4CCCCC4)sc3n2)cc1`, the “% Inhibition @ 10 uM” value is listed as -2.71%.

For `CCN(CC)C(=O)/C=C/c1ccc(Cl)cc1`, the “% Inhibition @ 10 uM” value came to 3%.

`Cc1cc(-c2ccc(C)c(S(=O)(=O)N3CCN(CCOc4ccc(Cl)cc4)CC3)c2)on1`: the “% Inhibition @ 10 uM” value is -5.87%.

In the case of `CN1C(=O)c2ccccc2C(C(=O)NCCN2CCc3ccccc3C2)C1c1cn(C)c2ccccc12` (stereo not shown), the “% Inhibition @ 10 uM” value is -7.27%.

`CCn1cc(CNC(=O)c2cc(-c3ccccc3OC)nc3ccccc23)cn1`: the “% Inhibition @ 10 uM” value is on record as -10.2%.

As to `COC(=O)C(O)(c1ccc(N)cc1)C(F)(F)F` (stereo not shown), the “% Inhibition @ 10 uM” value is 0.937%.

Consider `COc1ccc(CN2CCN(Cc3cccc(F)c3)CC2)c(OC)c1OC`, for which the “% Inhibition @ 10 uM” value is given as 5.99%.

`CC(C)CNCC(=O)Nc1sc2c(c1C(=O)Nc1ccc(Br)cc1)CCC2`: the “% Inhibition @ 10 uM” value is on record as -6.07%.

On to `COc1cc(/C=C2\N=C(c3cc(OC)c(OC)c(OC)c3)OC2=O)cc(OC)c1OC`, for which the “% Inhibition @ 10 uM” value is recorded as 0.607%.

With `Cc1cc(C)c(C)c(C2C(C#N)=C(N)SC(N)=C2C#N)c1C`, the “% Inhibition @ 10 uM” value was 4.22%.

In the case of `Fc1ccccc1-n1cc(-c2ccccc2)nc1S`, the “% Inhibition @ 10 uM” value is 45.3%.

As for `CC1(C)CC2=NC(S)=C(C#N)C(c3cccnc3)C2=C(O)C1` (stereo not shown), the “% Inhibition @ 10 uM” value came out at 67.3%.

As to `Cc1ccc(C(=O)NC2(C(F)(F)F)C(=O)Nc3c2c(=O)[nH]c(=O)n3-c2ccc(Cl)cc2)cc1` (stereo not shown), the “% Inhibition @ 10 uM” value is on record as -3.39%.

Take `N#CC1=C(N)SC(N)=C(C#N)C1c1c(Cl)cccc1Cl`: the “% Inhibition @ 10 uM” value was 28.7%.

In the case of `COc1ccc2c(c1)cc1c(=O)n(CC(=O)NCc3cccc(OC)c3OC)nc(C)n12`, the “% Inhibition @ 10 uM” value stood at 99.1%.

`Cc1ccc(S(=O)(=O)c2cc3c(=O)n4ccccc4nc3n(C)c2=N)cc1`: the “% Inhibition @ 10 uM” value is recorded as 57.9%.

Consider `O=C(O)CCS(=O)(=O)Cc1ccccc1F`, for which the “% Inhibition @ 10 uM” value came out at 1.27%.
